System: ICK
Details: Compound Concentration (nM):1000
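Also: KINOMEscan scanMAX binding as percent activity remaining versus control; lower means stronger binding.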

Row | SMILES | Percent Control [%]
1 | NS(=O)(=O)c1ccc(N/N=C2\C(=O)Nc3ccc(C(=O)NCc4ccncc4)cc32)cc1 [GW300657X] | 15
2 | C/C(Nc1ccc(S(N)(=O)=O)cc1)=C1/C(=O)Nc2ccccc21 [GW335962X] | 92
3 | C[C@@H](Oc1cc(-n2cnc3ccc(OC4CCN(C)CC4)cc32)sc1C(N)=O)c1ccccc1Cl [GSK579289A] | 96
4 | COc1ccc2[nH]c3c4[nH]c5ccc(OC)cc5c4c4c(c3c2c1)C(=O)NC4=O [GW296115X] | 89
5 | CN1CCN(C(=O)c2ccc(NC(=O)Nc3ccc(N(C)c4ccnc(Nc5ccc(CS(C)(=O)=O)cc5)n4)cc3)cc2)CC1.Cl [GW830263A] | 44
6 | CCc1ccc(Oc2nccc(-c3c(-c4ccc(F)cc4)ncn3C3CCNCC3)n2)cc1 [SB-242719] | 100
7 | NS(=O)(=O)c1ccc(N/N=C2\C(=O)Nc3ccc(Cl)cc32)cc1 [GW280670X] | 94

System: IGF1R
Details: Compound Concentration (nM):1000

Row | SMILES | Percent Control [%]
8 | COc1ccc2c(-c3ccnc(Nc4cccc(OC(F)(F)F)c4)n3)cnn2n1 [GW810372X] | 100
9 | CCS(=O)(=O)c1ccc(OC)c(Nc2ncc(-c3cccc(OC)c3)o2)c1 [GW580509X] | 100
10 | CC1=C(C(=O)Nc2ccc3[nH]ncc3c2)C(c2ccc3ccccc3c2)CC(=O)N1 (centres unmarked) [GSK270822A] | 85
11 | COc1cccc(-c2c[nH]c3c(N/N=C/c4ccncc4)ncnc23)c1 [GW814408X] | 100
12 | Cl.O=C(Nc1ccc(Oc2ccc3[nH]c(NC(=O)c4ccco4)nc3c2)cc1)Nc1cc(C(F)(F)F)ccc1F [GW683134A] | 100
13 | COC(=O)Nc1nc2ccc(Oc3ccc(NC(=O)Nc4cc(C(F)(F)F)ccc4F)cc3)cc2s1.Cl [GW693917A] | 100
14 | COc1cc(N2CCN(C(C)C)CC2)ccc1Nc1nc(Nc2ccc(F)cc2C(=O)NC[C@@H](O)CO)c2cc[nH]c2n1 [GSK1392956A] | 9.8
15 | COc1cc2ncn(-c3cc(O[C@H](C)c4ccccc4Cl)c(C(N)=O)s3)c2cc1OC [GSK237701A] | 97
16 | Cl.c1ccc(Cc2nc3ccc(Nc4ncnc5ccccc45)cc3[nH]2)cc1 [GR269666A] | 100
17 | COc1cc(C)c(N(C)C(=O)CN(C)C)cc1Nc1nc(Nc2cccc(F)c2C(N)=O)c2cc[nH]c2n1 [GSK2219385] | 7.7
18 | NS(=O)(=O)c1ccc(N/N=C2\C(=O)Nc3ccc(C(=O)NCCc4c[nH]cn4)cc32)cc1 [GW300660X] | 100
19 | CCS(=O)(=O)c1ccc(OC)c(Nc2ncc(-c3cccc(F)c3)o2)c1 [GW621970X] | 100
20 | CN(C)CCNC(=O)Nc1ccc(N(C)c2ccnc(Nc3ccc(CS(C)(=O)=O)cc3)n2)cc1.Cl [GW830900A] | 100
21 | COc1cc(/C=N/Nc2ncnc3[nH]ncc23)ccc1O [GW578748X] | 100
22 | COc1ccc2cc(-c3c(-c4ccncc4)nc(-c4ccc(S(C)(=O)=O)cc4C)n3C)ccc2c1 [SB-633825] | 79
23 | COc1ccc(COc2ccc(Cc3cnc(N)nc3N)cc2OC)cc1 [GW632580X] | 91
24 | COc1cccc(-n2ncc3c(N/N=C/c4ccncc4)ncnc32)c1 [GW784752X] | 100
25 | CN(C)c1cc2c(Nc3ccc4c(cnn4Cc4ccccc4)c3)ncnc2cn1 [GW282974X] | 100
26 | Cc1cc(O)cc(C)c1/C=C/c1cncc(C(N)=O)c1 [GW435821X] | 100
27 | NS(=O)(=O)c1ccc(N/N=C2\C(=O)Nc3ccc(-c4cnco4)cc32)cc1 [GW276655] | 83

Row | SMILES | Percent Control [%]
28 | O=C(Nc1n[nH]c2nc(-c3ccc(O)cc3)c(Br)cc12)C1CC1 [SB-725317] | 100
29 | NS(=O)(=O)c1ccc(Nc2ncc(-c3ccccc3)o2)cc1 [GW572399X] | 100
30 | Cl.O=C(O[C@H]1CN[C@H](C#Cc2cc3ncnc(Nc4ccc5c(cnn5Cc5ccccc5)c4)c3s2)C1)N1CCOCC1 [GSK200398A] | 97
31 | COc1ccccc1-c1cc(/C=C2\C(=O)Nc3ncc(Br)cc32)cc(Br)c1O [GW442130X] | 100
32 | CC1=C(C(=O)Nc2ccc3[nH]ncc3c2)C(c2ccc(Cl)c(Cl)c2)CC(=O)N1 (centres unmarked) [GSK299115A] | 93
33 | COc1cc2ncnc(Nc3ccc4c(cnn4Cc4ccccc4)c3)c2cc1OC.Cl [GW282449A] | 100
34 | O=C1Nc2ccc(C(=O)c3ccco3)cc2C1=Cc1cc(Cl)c(O)c(Cl)c1 [GW406108X] | 100
35 | CC(C)COC(=O)c1ccc2c(c1)/C(=C/Nc1ccc(S(N)(=O)=O)cc1)C(=O)N2 [GW416981X] | 100
36 | Cl.O=S1CCN(Cc2ccc(-c3ccc4ncnc(Nc5ccc(OCc6ccccc6)c(F)c5)c4c3)o2)CC1 [GW576924A] | 100
37 | CCn1c(-c2nonc2N)nc2c(C#CC(C)(C)O)nc(OCCNC)cc21.Cl [GSK949675] | 100
38 | COc1cc(C=NNc2ncnc3c2cnn3-c2ccccc2)ccc1O [GW513184X] | 100
39 | Cl.O=C(Nc1ccc(Oc2ccc3[nH]c(NC(=O)c4ccccc4)nc3c2)cc1)Nc1cc(C(F)(F)F)ccc1F [GW709042A] | 100
40 | Nc1ncnc2occ(-c3ccc(NC(=O)Nc4cc(C(F)(F)F)ccc4F)cc3)c12 [GW770249X] | 100
41 | NS(=O)(=O)c1ccc(N/N=C2\C(=O)Nc3ccc(C(=O)NCc4ccncc4)cc32)cc1 [GW300657X] | 95
42 | C/C(Nc1ccc(S(N)(=O)=O)cc1)=C1/C(=O)Nc2ccccc21 [GW335962X] | 95
43 | C[C@@H](Oc1cc(-n2cnc3ccc(OC4CCN(C)CC4)cc32)sc1C(N)=O)c1ccccc1Cl [GSK579289A] | 69
44 | COc1ccc2[nH]c3c4[nH]c5ccc(OC)cc5c4c4c(c3c2c1)C(=O)NC4=O [GW296115X] | 97
45 | CN1CCN(C(=O)c2ccc(NC(=O)Nc3ccc(N(C)c4ccnc(Nc5ccc(CS(C)(=O)=O)cc5)n4)cc3)cc2)CC1.Cl [GW830263A] | 100
46 | CCc1ccc(Oc2nccc(-c3c(-c4ccc(F)cc4)ncn3C3CCNCC3)n2)cc1 [SB-242719] | 97
47 | NS(=O)(=O)c1ccc(N/N=C2\C(=O)Nc3ccc(Cl)cc32)cc1 [GW280670X] | 100
